# High-throughput results: PubChem BioAssay, Emory University Molecular Libraries Screening Center
# 14-3-3g Raf: 14-3-3 gamma protein interaction modulation; FP, 14-3-3gamma / TMR-pS259-Raf peptide binding; 0.19% of 160,000 active; inhibition, % at 40 µM; in the data active = inhibition above about 30%
# Target sequence (P61981 whole entry, looked up): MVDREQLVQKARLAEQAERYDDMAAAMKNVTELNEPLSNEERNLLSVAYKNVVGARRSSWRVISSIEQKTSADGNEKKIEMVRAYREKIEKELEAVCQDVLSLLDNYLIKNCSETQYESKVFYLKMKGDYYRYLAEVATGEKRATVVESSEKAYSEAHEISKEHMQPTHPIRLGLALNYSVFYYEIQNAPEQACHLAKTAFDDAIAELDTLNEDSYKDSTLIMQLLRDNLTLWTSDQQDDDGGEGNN
# Hits are given with their value; n = inactive. Shown is part of a subset that was picked to be rich in hits.
SMILES,14-3-3g Raf
O=c1[nH]c2c(s1)C1c3c(ccc4ccccc34)OCC1CS2 (centres undefined),n
COC(=O)c1ccc2c(c1)NC(=O)CS2,n
Cc1ccc(Cn2c(=O)cc(C(=O)NC3CCCCCCC3)c3ccccc32)cc1,n
COc1ccc(NC(=O)c2c(NCc3cccc(F)c3)sc3c2CCC3)cc1,n
CN1C(=O)c2cccc3c(N4CCOCC4)ccc(c23)C1=O,n
O=C(Nc1ccccc1)c1cc2ccccc2c(C=Nc2ccc(Cl)cc2)c1O,n
NCCCC(=O)N1CCN(c2ccc3ccccc3n2)CC1,n
NC(=O)c1c(NC(=O)c2ccccc2Br)sc2c1CCCC2,n
CCOc1ccccc1C(=O)Nc1cc(OC)ccc1OC,n
CCOc1ccc2[nH]c(=O)c(CN(Cc3ccccc3)C(=O)N3CCCC3)cc2c1,n
OC(CN1CCOCC1)CN(c1ccccc1)c1ccccc1 (centres undefined),92
Cc1ccc(N2C(=O)C(Cl)=C(N(C)c3ccccc3)C2=O)cc1Cl,n
COc1ccc(S(=O)(=O)c2ccccc2)cc1[N+](=O)[O-],n
COc1ccc2nc(Cl)c(C3CC(c4ccc(C)cc4)=NN3C(C)=O)cc2c1 (centres undefined),n
COC(=O)c1ccc(C2C3=C(CCCC3=O)Nc3ccc4nc(C)ccc4c32)cc1 (centres undefined),n
OC(CCl)Cn1c2ccccc2c2ccccc21 (centres undefined),n
CCC(=O)Oc1ccc(C2C3=C(CC(C)(C)CC3=O)OC3=C2C(=O)CC(C)(C)C3)cc1OC,n
Cc1ccccc1CSCCC(=O)NC1CCCCCC1,n
CCc1sc(NC(=O)CCC(=O)O)nc1-c1ccccc1,n
COc1ccccc1C1Nc2ccc(C(=O)O)cc2C2C=CCC21 (centres undefined),n
COc1ccccc1NC(=O)c1coc(=O)c2ccccc12,n
COc1ccccc1Cn1c(SCc2ccccc2F)nc2ccccc2c1=O,n
CCOc1ccc(N=Cc2c(O)c(C(=O)Nc3ccccc3OC)cc3ccccc23)cc1,59
COc1cc(NCCCC(C)N)c2ncccc2c1 (centres undefined),69.8
CCn1c(CSc2nnc(-c3cccnc3)n2-c2ccccc2C)nc2cc(C(=O)O)ccc21,127
SMILES,14-3-3g Raf
Cc1ccc(Cl)cc1N1CCN(C(=O)CCS(=O)(=O)c2ccc(Br)s2)CC1,n
O=C1c2cccc3cccc(c23)C(=O)N1c1ccc(F)c([N+](=O)[O-])c1,n
O=C(NCCc1ccccc1)C1c2ccccc2Oc2ccccc21,n
Cc1cccc(-n2nc3c(c2NC(=O)c2ccccc2I)CSC3)c1C,n
Cc1cc(C)cc(Oc2c(C(F)(F)F)oc3cc(OC(=O)c4ccco4)ccc3c2=O)c1,n
O=C(Nc1cccc(C(F)(F)F)c1)c1ccc(NC(=O)c2cccc(Br)c2)cc1,n
OC(CN1CCOCC1)CN1CCOCC1,n
COc1ccc(N2C(=O)c3sc4nnc(C)c(=O)n4c3C2=O)cc1,n
O=C(CSc1nnc(-c2ccc3c(c2)OCCO3)o1)N1CCc2ccccc21,n
O=C(Cn1c(=O)n(Cc2ccc(C(=O)NC3CCCC3)cc2)c(=O)c2ccccc21)c1ccc(F)cc1,n
Cc1sc2nc(SCC(=O)N3CCN(CCO)CC3)n(-c3ccccc3)c(=O)c2c1C,n
Cc1c(C(=O)NCc2ccccn2)oc2ccc(S(=O)(=O)N3CCC(C)CC3)cc12,62.7
O=C(Nc1ccc(-c2nc3ccccc3c(=O)o2)cc1)c1cccc(Br)c1,n
COc1cc(C=Nc2ccc(N(C)C(C)=O)cc2)ccc1OC(C)=O,n
COc1ccccc1NC(=O)c1cc2ccccc2c(C=Nc2ccc(NC(C)=O)cc2)c1O,73
O=C(O)C(NS(=O)(=O)c1ccccc1)c1ccccc1 (centres undefined),n
O=C(O)CCCNc1cc(N2CCN(c3cccc(C(F)(F)F)c3)CC2)c2noc3c2c1C(=O)c1ccccc1-3,n
CCOC(=O)CCCSc1nc2sc3c(c2c(=O)n1-c1ccccc1)CCCC3,n
O=C1C=C(C(F)(F)F)c2ccc(NC3CCCCC3)c3cccc1c23,130.7
O=[N+]([O-])c1cc(S(=O)(=O)C(Cl)(Cl)Br)ccc1NC1CCCCC1,n
CCc1ccccc1NC(=O)c1cc(-c2ccccc2OC)on1,n
CCOc1ccc(-c2nc3cc(N=Cc4c(O)ccc5ccccc45)ccc3o2)cc1,n
COc1ccccc1-c1coc2c(CN3CCOCC3)c(O)ccc2c1=O,30.3
CN1c2ccccc2C(C)(C)C12C=Cc1c(ccc3ccccc13)O2 (centres undefined),n
O=C(O)CCCNc1cc(N2CCCCCC2)c2noc3c2c1C(=O)c1ccccc1-3,67
SMILES,14-3-3g Raf
CC1CCCCN1CCCNC(=O)c1cc(=O)[nH]c2ccc(S(=O)(=O)N3CCOCC3)cc12 (centres undefined),n
CCOC(=O)CCCSc1nc2sc(C)c(C)c2c(=O)n1-c1ccccc1,44
CC(C(=O)NC1CCCCC1)N1C(=O)c2ccccc2C1=O (centres undefined),n
Cc1nc(N2CCN(c3ccccn3)CC2)c2c(C)c(C)sc2n1,n
COC(=O)Cn1nc2c3c(cccc31)C(=O)c1ccccc1-2,n
CCOC(=O)C1=C(N)Oc2cc(O)ccc2C1c1cccnc1 (centres undefined),n
COC(=O)C1=C(C)NC(C)=C(C(=O)OC)C1c1cn(-c2ccccc2)nc1-c1ccc(C)cc1,n
COc1ccc2cc3cc(C(=O)NC(C)CCc4ccccc4)oc3nc2c1 (centres undefined),145
CCC(=O)Oc1c(-c2ccccc2)c2nc3ccccc3nc2c2ccccc12,n
CN(C(=O)c1c[nH]c2ccc(S(=O)(=O)N(C)c3ccc(Cl)cc3)cc2c1=O)C1CCCCC1,n
O=C(NCc1ccccn1)c1cc(S(=O)(=O)N2CCOCC2)ccc1F,113.6
CCOc1ccc(N=Cc2c(O)c(C(=O)Nc3ccccc3)cc3ccccc23)cc1,71
Cc1cc([N+](=O)[O-])ccc1NC(=O)c1ccc(F)cc1,n
COC(=O)CC1SC(=O)NC1=Nc1ccc(O)cc1 (centres undefined),n
O=C(CN(Cc1ccccc1)S(=O)(=O)c1ccc(Br)cc1)NCc1ccncc1,n
O=C(CCn1c(=O)[nH]c2ccsc2c1=O)NCc1ccccc1,n
Cc1cc(C)nc(/N=C(\N)Nc2ccc(Cl)cc2C(=O)c2ccccc2)n1,n
CN(C)c1ccc(NC(=O)CSc2nc3ccccc3c(=O)n2Cc2cccs2)cc1,n
O=C1c2cccc(Cl)c2C(=O)c2c1cccc2N1CCOCC1,n
COc1ccccc1N=Cc1c(O)c(C(=O)Nc2ccccc2)cc2ccccc12,n
CC(=O)Oc1c(-c2ccccc2)c2nc3ccccc3nc2c2ccccc12,33
O=c1c(-c2ccc3c(c2)OCCO3)coc2c(CN3CCOCC3)c(O)ccc12,n
c1ccc(CNc2ncnc3ccccc23)cc1,n
c1coc(-c2cc(C3CCNCC3)[nH]n2)c1,42
CCNc1cccc2c1C(=O)N(C)C2=O,n
SMILES,14-3-3g Raf
CC1=C(C(=O)OCCOc2ccccc2)C(c2cccc([N+](=O)[O-])c2)NC(=O)N1 (centres undefined),34.3
COc1cc(C2C(C(=O)Nc3ccc(Br)cn3)=C(C)NC3=C2C(=O)CCC3)ccc1O (centres undefined),n
C=CCC1(NCc2ccco2)CCN(C)CC1,n
CC(C)Cc1nc2sc3c(=O)[nH]cnc3c2c2c1COC(C)(C)C2,n
O=C1C(Cl)=C(NC2CCCCC2)C(=O)N1c1cccc(C(F)(F)F)c1,n
Cc1nnc(C)n1N1C(=O)c2cccc3cccc(c23)C1=O,n
